Data as given in PubChem BioAssay AID743126 (The Scripps Research Institute Molecular Screening Center, 2013).
About 2,100 (0.57%) of roughly 370,000 compounds were called active. The list comes from a sample in which actives are over-represented; it also holds similar structures and randomly drawn compounds. Unmarked numbers belong to inactive results.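 How the source made its calls: active means inhibition above mean plus 3 SD of compounds lying within the high and low control bounds (cut at about 19% in these data); inactive means the rest.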

target: Group 3 secretory phospholipase A2 (Homo sapiens) (UniProt Q9NZ20); assay: HGIII-sPLA2 enzyme inhibition – biochemical, QFRET, BODIPY PC-A2 liposome substrate, primary screen (AID 743126); details: QFRET BODIPY PC-A2 liposome hydrolysis, fluorescence; at 12.2 µM; hits give high values;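 further: 0% = median of test compound wells and 100% = no enzyme DMSO wells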
Sequence (Q9NZ20 whole entry, looked up): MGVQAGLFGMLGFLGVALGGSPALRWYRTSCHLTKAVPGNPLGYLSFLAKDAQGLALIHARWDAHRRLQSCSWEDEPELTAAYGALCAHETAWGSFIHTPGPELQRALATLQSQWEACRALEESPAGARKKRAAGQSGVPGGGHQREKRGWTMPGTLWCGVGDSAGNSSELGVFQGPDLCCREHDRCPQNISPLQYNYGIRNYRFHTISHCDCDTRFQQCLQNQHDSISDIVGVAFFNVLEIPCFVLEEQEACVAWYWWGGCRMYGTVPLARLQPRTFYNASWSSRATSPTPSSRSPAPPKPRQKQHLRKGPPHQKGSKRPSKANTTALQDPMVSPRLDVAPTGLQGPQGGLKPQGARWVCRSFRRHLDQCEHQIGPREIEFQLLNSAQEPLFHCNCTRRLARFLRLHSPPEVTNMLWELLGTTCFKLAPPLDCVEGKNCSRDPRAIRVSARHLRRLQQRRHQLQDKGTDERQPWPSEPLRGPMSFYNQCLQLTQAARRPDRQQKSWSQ

Compound	inhibition
CCOC(=O)CNC(=O)/C=C/c1c(Cl)cccc1Cl	-5.13%
COc1ccc(-n2c(SCC(=O)Nc3ccc4cn[nH]c4c3)nnc2-c2cccnc2)cc1	3.42%
O=C(NNc1nc(N2CCCC2)nc(N2CCCC2)n1)c1ccccc1	-2.93%
CC(=O)c1nnn(-c2ccc(Cl)cc2C#N)c1C	21.4% (active)
CCn1c(=O)n2n(c1=O)[C@@]1(C=C3CCCC[C@H]32)N=C(NC(=O)c2ccccc2)N(Cc2ccccc2)[C@H]1Cc1ccccc1	10.8%
COc1cccc2c1OCC1COc3c(c(=O)n(C)c(=O)n3C)C21 (stereo not given)	8%
CCS(=O)(=O)N1Cc2ccccc2CC1C(=O)Nc1ccc(OC)cc1OC (stereo not given)	-0.28%
COC(=O)C[C@@H]1CC[C@@H]2[C@@H](COc3ccc(NC(=O)Nc4ccc(F)c(F)c4)cc3C(=O)N2C)O1	-13.5%
CN(C)S(=O)(=O)c1cccc(NC(=S)N/N=C/C(=O)c2ccccc2)c1	24% (active)
C=CCN1C(=O)[C@@H](CC(=O)N2CCN(C(=O)c3ccco3)CC2)[C@]2(C(=O)OC)CCCCC=C12	13.7%
Cc1ccc(S(=O)(=O)N2CCOCC2)cc1C(=O)NC(=S)N(Cc1ccccc1)C(C)C	23.9% (active)
COC(=O)C1CN(Cc2ccc(F)cc2)CCS(=O)(=O)N1Cc1ccc(Cl)cc1 (stereo not given)	0.13%
Cc1ccc(NC(=O)Nc2cc(C)nn2-c2ccccc2)cc1	3.2%
COc1ccc(Cl)cc1C(=O)NNC(=S)NC(=O)/C=C/c1ccco1	2.13%
Cc1ccc(CC2(C)C(=O)Nc3ccc(OC(F)(F)F)cc32)cc1 (stereo not given)	-5.51%
CSc1ccccc1NC(=O)CN(C)CC(=O)Nc1ccc(Cl)cc1[N+](=O)[O-]	-3.92%
Cc1ccc(NC(=O)C2CC2c2ccccc2)cc1 (stereo not given)	-0.8%
O=C(NNC(=S)Nc1ccc(F)cc1)[C@H]1C[C@@H]1c1ccccc1	24% (active)
CCOC12CC(C)(C)CC(C)(CC3=C1C(=O)CC(C)(C)C3)C2 (stereo not given)	24.1% (active)
O=C(NCCCNC(=O)NC1CCCCC1)NC1CCCCC1	6.47%
O=C1CC[C@@H](COc2ccc3[nH]cc(-c4ccccc4)c3c2-c2ccccc2)N1	-47.7%
C=CCN(C)CC#Cc1ccccc1	6.96%
O=C(Nc1cc(F)cc(F)c1)OC1CCC12CCC(c1ccccc1)CC2 (stereo not given)	-7.77%

Compound	inhibition
Cc1cc(NCCc2c[nH]c3ccccc23)ccc1Oc1cccnc1	24.1% (active)
CCC(=O)Nc1ccc2c(c1)C(=O)N(C)[C@H]1CC[C@H](CC(=O)NCCOC)O[C@@H]1CO2	-9.58%
O=C(NC(=S)Nc1ncccn1)c1ccccc1Br	20.2% (active)
COc1cccc(CNCCc2c[nH]c3ccccc23)c1OCc1ccccc1F	-6.09%
Cc1ccc(C(=O)NC23CC4CC(CC(C4)C2)C3)c(Cl)c1	15.2%
Cc1ccc(C(=O)CSc2nc3ccccc3c(=O)n2N)o1	-0.69%
CCN(CC(=O)NC1CCS(=O)(=O)C1)S(=O)(=O)c1ccccc1 (stereo not given)	22.4% (active)
CCN(CC)S(=O)(=O)c1cc(C(=O)Nc2ccccn2)ccc1C	-0.99%
CCOC(=O)NC(=O)/C(C#N)=C\c1ccccc1	22.2% (active)
O=[N+]([O-])c1cc([N+](=O)[O-])c2cccnc2c1O	2.18%
COC1=C[C@H](C(=O)NCCNC(C)=O)[C@H](C)[C@@H](c2ccccc2)CC1=O	-0.85%
O=C(COC(=O)/C=C/c1nc2ccccc2s1)Nc1ccccc1Oc1ccccc1	8.15%
CC(C(=O)Nc1ccc(F)c(F)c1F)N1CCCCCC1 (stereo not given)	7.49%
CCCCn1c(N)c(N(CCOC)C(=O)COc2c(C)cccc2C)c(=O)[nH]c1=O	21.9% (active)
O=C(NNC(=S)Nc1ccc(Br)cc1Cl)c1ccco1	26.4% (active)
O=C(OC12CC3CC(CC(C3)C1)C2)c1ccc(NCc2cc(O)ccc2O)cc1	42.5% (active)
O=S1(=O)c2c(cccc2N2CCSCC2)Oc2ccccc2CN1Cc1cn(Cc2ccc(F)cc2)nn1	2.55%
O=C(CCCCCN1C(=O)C2C3C=CC(C3)C2C1=O)Nc1ccccn1 (stereo not given)	-2.55%
CCOCC(=O)NCc1ccc2c(c1)cc(C)n2C	12.3%
COC(=O)[C@]12C[C@H](CC(=O)N3CCOCC3)C(=O)N(Cc3ccc(Cl)cc3Cl)C1=C[C@H](C(C)C)O[C@@H]2C1CC1	-5.59%
CCCCn1c(=S)[nH]c2ncccc2c1=O	2.69%
CCOC(=O)[C@]12CCCC=C1N(Cc1ccc(OC)cc1)C(=O)[C@@H]2CC(=O)NCc1cccs1	-4.75%
O=C(NCc1ccc(Cl)cc1)C1CCCN(c2nc3ccccc3o2)C1 (stereo not given)	0.81%

Compound	inhibition
CC(=O)OC12CCCN(C1)/C(=C/c1ccncc1)C2 (stereo not given)	8.67%
CC(C)(C)c1ccc(C(=O)Nc2cc(Cl)c(Br)cc2C(=O)O)cc1	-12.9%
CCCCN1CCN(C(=O)c2ccc3c(c2)NC(=O)C(C)(C)O3)CC1	5.11%
O=C1Nc2ccccc2OC1CC(=O)N1CCCCCCC1 (stereo not given)	1.64%
Cc1c(NC(=S)NCc2ccc(F)cc2)cccc1[N+](=O)[O-]	19.5% (active)
CCOC(=O)C1(Cc2cccc(OC)c2)CCN(C(C)COC)CC1 (stereo not given)	-1.08%
C=CCn1c(SCC(=O)NC)nnc1C12CC3CC(CC(C3)C1)C2	0.19%
CC1=CC(C)(C)NC(=S)N1c1ccccc1	20.1% (active)
CC(C)OC(=O)CC(=O)CC(O)c1cccc([N+](=O)[O-])c1 (stereo not given)	-28%
C=CCN1[C@H](CC(C)C)COc2cccc(N3CCCC3)c2S1(=O)=O	10%
COc1ccc(S[C@]2(C(=O)N(C)C)CC(=O)N(c3ccc(OC)cc3)[C@@H]2c2ccc(OC)cc2)cc1	-13.3%
C=CCn1c(SCc2ccccc2)nc2c1c(=O)[nH]c(=O)n2C	-4.25%
CCN(CC)C(=O)CC[C@H]1CC[C@]2(CCCN(Cc3ccc(Cl)cc3)C2)O1	6.37%
O=S1(=O)c2c(cccc2N2CC[C@H](O)C2)O[C@@H]2CCN1C2	4.99%
Cc1cc(C(=O)Nc2ccc(C)c(S(=O)(=O)N3CCOCC3)c2)c2ccccc2n1	-16.7%
O=C1CC(c2ccc3c(c2)OCO3)N=C2N(CC3CC3)C/C(=C/c3ccccc3)N12 (stereo not given)	-10.4%
COc1ccc(C(=O)NN2C(=O)C3C(c4ccccc4)C=CC(c4ccccc4)C3C2=O)cc1 (stereo not given)	-36.3%
COc1ccc(C(=O)NC(=S)NNC(=O)c2c(-c3ccccc3)noc2C)cc1	19.5% (active)
CC(=O)c1cc(C#N)c(N2CC(C)OC(C)C2)nc1C (stereo not given)	10.2%
COC(=O)c1cc(S(=O)(=O)N2CCN(c3ccccc3C)CC2)cn1C	1.56%
CCC(=O)c1c(CC)c2n3c1=CC[C@H]3CC(Br)C=2 (stereo not given in full)	1.91%
COc1ccc(C2Nc3ccccc3C(=O)N2Cc2cccs2)cc1COc1c(C)cccc1C (stereo not given)	4.57%
NS(=O)(=O)c1ccc(CCNC(=O)NC2CCCCC2)cc1	20.7% (active)

Compound	inhibition
COC(=O)[C@]12C[C@H](CC(=O)NCC34CC5CC(CC(C5)C3)C4)C(=O)N(Cc3ccc(Cl)cc3Cl)C1=C[C@H](COCc1ccccc1)O[C@@H]2C	-6.39%
Cc1cccc(C(=O)NC(=S)N(C)C2CCCCC2)c1	7.08%
COc1ccccc1-c1cnn2c(N3CCOCC3)cc(C)nc12	17.5%
Cn1c2c(c(=O)n(C)c1=O)[C@@H]1c3c(ccc4ccccc34)OC[C@@H]1CO2	1.04%
Brc1ccc(C2CC(c3ccccc3)=Nc3ccccc3N2)cc1 (stereo not given)	-5.39%
CS(=O)(=O)c1sc(C(=O)NC(=S)Nc2ccc(OC(F)(F)F)cc2)c2c1C=CCC2	9.81%
CC(=O)c1cc(-c2ccc3ccccc3c2)c(=O)n2c1CCC2	-7.07%
CSc1ccc(NC(=O)N2CC(C)OC(C)C2)cc1 (stereo not given)	10.2%
CC(Oc1ccc2ccccc2c1)C(=O)NNC(=S)NC(=O)c1ccco1 (stereo not given)	20% (active)
Cc1ccc(C2=CCN(C)C(=O)N2c2ccc(Cl)cc2)cc1	-5.31%
O=C(COC(=O)c1ccccn1)NNC(=O)c1ccc(Br)cc1	-1.11%
COc1ccc(C(=O)Nc2sc(C)c(C)c2CN2CCOCC2)cc1	21.9% (active)
Cc1cccc(N2CCN(c3ccc(NC(=O)/C=C\C(=O)O)cc3)CC2)c1	20.7% (active)
CC1=CC(C)(C)NC(=S)N1NC(=O)c1ccccc1Cl	4.76%
O=C(NC1CCC1)c1ccc(C#CC2CC2)cn1	8.79%
CN(C(N)=NC(=O)/C=C/c1ccccc1)C(C#Cc1ccccc1)Cc1ccccc1 (stereo not given)	2.67%
Nn1c(SCC(=O)Nc2cccc3ccccc23)nnc1-c1cc(-c2ccc(F)cc2)n[nH]1	-0.61%
Cc1cccc(C)c1NC(=O)CN1C(=O)C(C)Oc2ccccc21 (stereo not given)	20.8% (active)
COc1ccc(CCNC(=O)CCC(=O)NC2CCCCC2)cc1OC	3.45%
COC(=O)[C@@]12CCCCC=C1N(CCc1ccc(Cl)cc1)C(=O)[C@H]2CC(=O)NCc1ccc(OC)c(OC)c1	-15%
CCOc1ccc(NS(=O)(=O)c2ccc(C)c(C(N)=O)c2)cc1	2.14%
